Experimental data from PubChem BioAssay (NCATS).
Records with an inconclusive call do not appear. Unmarked numbers belong to inactive results. The source made the active and inactive calls. Calls come from the whole dose curve; as a rule, active = well fitted cell-killing curve with a large enough effect; inconclusive = small, poorly fitted or top-dose-only effect, or effect the other way; inactive = no such curve, though single readings can be large or run the other way.

Assay: Quantitative High-Throughput drug screen in 47 multiple myeloma cell lines against the NCATS MIPE library collection: Karpas25_ECACC cell viability assay (AID 1918968; note: nearly all actives have a fitted effect of over 35% in size;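 for viability (% of control): 100% = DMSO only wells and 0% = media only wells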)
Conditions: Karpas25 myeloma viability, CellTiter-Glo ATP, 48 h; series mostly up to 45.8 µM; viability (% of control): at the top concentration
Method in brief: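 qHTS of the MIPE 4.0 collection: 500 myeloma cells/well, 48 h drug exposure at 37C in 5% CO2, then CellTiter-Glo for 5 min at room temperature before luminescence reading.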
Potency is the fitted concentration of half-maximal effect.

SMILES | Potency | viability (% of control)
COc1cc2c(Nc3ccc(Br)cc3F)ncnc2cc1OCC1CCN(C)CC1 | 8.33 µM (active) | 
CC(C(=O)O)c1ccc2c(c1)CC(=O)c1ccccc1S2 (stereo not drawn) | 18.7 µM (active) | 
CNC1CCCN(c2c(F)cc3c(=O)c(C(=O)O)cn(C4CC4)c3c2OC)C1 (stereo not drawn) | 9.35 µM (active) | 
NC(N)=NC(N)=NCCc1ccccc1 | 5.26 µM (active) | 
Cc1nnc(NS(=O)(=O)c2ccc(N)cc2)s1 | 8.33 µM (active) | 
NC(=O)c1cccnc1 |  | 112%
N[C@@H](Cc1ccc(O)c(O)c1)C(=O)O |  | 101%
CS(=O)(=O)c1ccc([C@@H](O)[C@@H](CO)NC(=O)C(Cl)Cl)cc1 | 16.6 µM (active) | 
CC(C)(C#N)c1cc(Cn2cncn2)cc(C(C)(C)C#N)c1 |  | 91.8%
NS(=O)(=O)c1cc2c(cc1Cl)NC(C(Cl)Cl)NS2(=O)=O (stereo not drawn) |  | 98.3%
CN1CCN(c2c(F)cc3c(=O)c(C(=O)O)cn4c3c2OCN4C)CC1 |  | 137%
Cc1ncc([N+](=O)[O-])n1CCO |  | 131%
COc1cc(NS(=O)(=O)c2ccc(N)cc2)nc(OC)n1 |  | 113%
CCCCCCNC(=O)n1cc(F)c(=O)[nH]c1=O | 7.43 µM (active) | 
Cc1nnc(C(=O)NC(C)(C)c2nc(C(=O)NCc3ccc(F)cc3)c(O)c(=O)n2C)o1 |  | 121%
O=c1oc2c(O)c(O)cc3c(=O)oc4c(O)c(O)cc1c4c23 |  | 124%
OC(Cn1cncn1)(Cn1cncn1)c1ccc(F)cc1F |  | 112%
COc1ccc(-c2ccc3cc(C(=O)O)ccc3c2)cc1C12CC3CC(CC(C3)C1)C2 |  | 138%
